Assay [1] is described as follows: Cell Viability - Jurkat (AID 426;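 active = dose-dependent loss of cell ATP signal giving a full or clear fitted curve, ranked by lower potency value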;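 note: potency is the fitted concentration of half-maximal effect; cells exposed to compound for 40 hours at 37 °C before ATP read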). The note with it: qHTS. The procedure, abridged: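 Seed 5000 Jurkat E6-1 cells/well; add compound; incubate 40 hr at 37 °C; add CellTiter-Glo; wait 20 min at room temperature; read luminescence. Fit concentration-response with Hill equation for AC50.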
(In general: qHTS replaces the single test concentration by a dilution series.)

Assay [2] can be described thus: Cell Viability - Hek293 (AID 427;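 active = compounds whose dose-response curve shows a full or clear partial loss of cell viability, called from curve shape rather than a numeric limit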;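 note: potency is the fitted concentration of half-maximal effect; cells exposed to compound for 40 hours at 37 °C before reading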). The note with it: qHTS. The procedure, abridged:
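qHTS, human embryonic kidney (adenovirus-transformed) cells; 40 hr cpd, 37 °C; CellTiter-Glo ATP luminescence. Norm: DMSO = 0, 100 uM tamoxifen = 100% inhibition. Hill-fit AC50.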

Assay [3] in a line: Cell Viability - N2a (AID 540).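 Note: cells exposed to compound for 40 h at 37 °C; plate controls were DMSO alone for no effect and tamoxifen control for full effect; nearly all actives have a fitted effect of over 45% in size.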 The note with it: N2a mouse neuroblastoma cell viability; at 92.2 µM (top of the series). In short, it runs like this:
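First, 1500 N2a cells per well incubate 5 hr at 37 °C; next, compounds are added and incubated 40 hr at 37 °C; finally CellTiter-Glo is added and luminescence read after 20 min, with AC50 derived by Hill modeling.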

Assay [4] can be described thus: Cell Viability - H-4-II-E (AID 543).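 Note: cells exposed to compound for 40 hours; % is set by controls: 0 for no effect and ±100 for the full control effect; nearly all actives have a fitted effect of over 35% in size.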 Conditions: H-4-II-E rat hepatoma viability; series mostly up to 92.2 µM. In short, it runs like this:
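Here, cytotoxicity is measured in the rat hepatoma line H-4-II-E as loss of intracellular ATP after 40 hr compound treatment, detected by luciferase luminescence.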

A short description of assay [5]: Cellular Toxicity (caspase-3) HepG2 (AID 654).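 Note: cells exposed to compound for 16 hours before reading; 0% = DMSO alone and 100% = caspase signal from 100 µM tamoxifen.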 Conditions: HepG2 caspase-3 activation, luminescence, 0% = DMSO only, 100% = tamoxifen; series mostly up to 92.2 µM. In short, it runs like this: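 qHTS, HepG2, 1500 cells/well, complete medium; cpd 16 h 37 °C; Caspase-Glo 3/7, 20 min RT; lum. Norm: DMSO vs 100 uM tamoxifen; AC50 Hill fit.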
Assay [6] can be described thus: Cellular Toxicity (caspase-3) NIH 3T3 (AID 666).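 Note: caspase signal read after 16 h compound exposure; 0% = DMSO basal and 100% = 100 µM tamoxifen stimulation.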 Conditions: NIH 3T3 caspase-3 activation, apoptosis/toxicity, 0% DMSO, 100% is 100 µM tamoxifen; series mostly up to 92.2 µM. In short, it runs like this:
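Concentration-response qHTS in NIH 3T3 mouse fibroblasts scores caspase-3/7 activation as rising luminescence after 16 hr compound exposure. Signals are scaled between DMSO-only and 100 uM tamoxifen.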

A short description of assay [7]: MultiTox-Fluor Cytotoxicity Assay - LYMP1-002 - Live Cells (AID 955).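 Note: cells exposed to compound for 16 hours; % is set by controls: 0 for no effect and ±100 for the full control effect.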 Conditions: LYMP1-002 lymphoblastoid live-cell protease fluorescence viability; series mostly up to 46.1 µM. In short, it runs like this: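 Cytotoxicity in the human lymphoblastoid line LYMP1-002 is measured as loss of live-cell protease activity after 16 h treatment in complete culture medium. AC50 is derived from Hill-equation fits of qHTS concentration-response data.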

A short description of assay [8]: MultiTox-Fluor Cytotoxicity Assay - LYMP1-003 - Live Cells (AID 962).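 Note: cells exposed to compound for 16 hours at 37 °C; 0% = DMSO only and full loss = 92 µM tetraoctylammonium bromide; cytotoxic hits lower the live-cell protease signal.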 The note with it: LYMP1-003 lymphoblastoid cells, MultiTox-Fluor live-cell protease fluorescence; series mostly up to 92.2 µM. In short, it runs like this: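 Cells plated at 2500 per well and incubated 5 hr; compounds added and incubated 16 hr at 37 C; MultiTox-Fluor reagent added for 60 min at room temperature; fluorescence of liberated AFC measured at 405/510 nm.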

Assay [9] can be described thus: Cell Viability - LYMP1-003 - Assay at 40 hr (AID 964). Note: % is set by controls: 0 for no effect and ±100 for the full control effect; nearly all actives have a fitted effect of over 60% in size. The note with it: LYMP1-003 lymphoblastoid viability; series mostly up to 92.2 µM. In short, it runs like this:
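This qHTS cytotoxicity screen treats human lymphoblastoid cells (LYMP1-003) with compounds for 40 hr and quantifies cellular ATP via luciferase luminescence.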

Assay [10] can be described thus: Cell Viability - LYMP2-003 (AID 965).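 Note: cells exposed to compounds for 24 h before reading; 0% = DMSO only and full effect = 92 µM tetraoctylammonium bromide; nearly all actives have a fitted effect of over 50% in size.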 Conditions: LYMP2-003 lymphoblastoid cell viability; series mostly up to 92.2 µM. In short, it runs like this: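 CellTiter-Glo luminescence (cellular ATP) after 24 h compound exposure at 37 C in complete medium; 2500 cells/well, 5 h settling beforehand. Concentration-response fitted to standard Hill equation for AC50. Tetraoctylammonium bromide served as positive control.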

Assay [11] can be described thus: Cell Viability - LYMP2-006 (AID 978).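 Note: cells exposed to compound for 24 hours; % is set by controls: 0 for no effect and ±100 for the full control effect; nearly all actives have a fitted effect of over 60% in size.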 Conditions: LYMP2-006 lymphoblastoid cell viability, qHTS; series mostly up to 92.2 µM. In short, it runs like this: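 qHTS, 1536-well; 2500 cells/well, 5 hr 37 C; cpd 24 hr 37 C; CellTiter-Glo 30 min RT; luminescence. Tetraoctylammonium bromide pos. ctrl. AC50 via Hill eqn.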
Assay [12] in a line: Cell Viability - LYMP2-008 (AID 980). Note: % is set by controls: 0 for no effect and ±100 for the full control effect; nearly all actives have a fitted effect of over 60% in size. The note with it: LYMP2-008 lymphoblastoid cell viability, qHTS; series mostly up to 92.2 µM. In short, it runs like this:
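Acute cytotoxicity is scored as concentration-dependent loss of cellular ATP in a human lymphoblastoid line after 24 hr treatment at 37 C. ATP is quantified by luciferase luminescence.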

Assay [13] is described as follows: Cell Viability - LYMP2-026 (AID 989). Note: % is set by controls: 0 for no effect and ±100 for the full control effect; nearly all actives have a fitted effect of over 50% in size. The note with it: LYMP2-026 lymphoblastoid cell viability, qHTS; series mostly up to 92.2 µM. The procedure, abridged:
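Concentration-dependent loss of intracellular ATP in human lymphoblastoid cells after 24 hr at 37 C, quantified by luciferase luminescence. AC50 derived from standard Hill equation.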

Assay [14] can be described thus: Cell Viability - LYMP1-002 - Assay at 24 hr (AID 993). Note: % is set by controls: 0 for no effect and ±100 for the full control effect. Conditions: LYMP1-002 lymphoblastoid cells viability; series mostly up to 92.2 µM. The procedure, abridged: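 qHTS, LYMP1-002 lymphoblastoid, 24 h cpd, 37 C, CellTiter-Glo ATP luminescence; AC50 via Hill eq.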
A short description of assay [15]: Cell Viability - LYMP1-002 - Assay at 40 hr (AID 994).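 Note: 0% = DMSO only and full inhibition = 92 µM tetraoctylammonium bromide; nearly all actives have a fitted effect of over 60% in size.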 Conditions: LYMP1-002 lymphoblastoid cell viability; series mostly up to 92.2 µM. In short, it runs like this:
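Viability in the human lymphoblastoid line was measured as intracellular ATP via CellTiter-Glo after 40 hr compound exposure. Tetraoctylammonium bromide served as positive control.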

Assay [16] can be described thus: qHTS assay for small molecule agonists of retinoid X receptor alpha signaling (AID 588544). Conditions: HEK293T RXRa-UAS-bla, beta-lactamase reporter, 18 h; 530 nm emission.
A short description of assay [17]: qHTS assay for small molecule disruptors of the mitochondrial membrane potential - 5 hr assay (AID 651755; calls by dose curve; note: % is set by controls: 0 for no effect and ±100 for the full control effect; nearly all actives have a fitted effect of over 40% in size). The note with it: JC-1-type ratio dye; series mostly up to 92.2 µM. In short, it runs like this:
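HepG2 cells, attached overnight at 37C, were exposed to compound or DMSO for 5 hr at 37C, 5% CO2. Mito-MPS dye was then added for 30 min, and fluorescence read at 490/535 nm (monomers) and 540/590 nm (aggregates).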

For assay [18], the target named is Tumor necrosis factor (Homo sapiens) (UniProt P01375). Kind of assay: qHTS assay to identify small molecules that stimulate Tumor Necrosis Factor-alpha (TNF-alpha) secretion (AID 651757; active = well fitted curve in the direction sought with a large enough effect in the signal ratio; the % refers to the signal ratio; note: 0% is about no effect). Conditions: Human cells, HTRF 665/615 ratio; series mostly up to 92.2 µM. The procedure, abridged:
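Secreted TNF-alpha from compound-treated THP-1 cells (17 hrs, 37 C) was quantified with a homogeneous time-resolved fluorescence antibody assay.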

In assay [19] the target is Peroxisome proliferator-activated receptor alpha (Homo sapiens) (UniProt Q07869). Kind of assay: qHTS assay for small molecule agonists of the peroxisome proliferator-activated receptor alpha (PPARalpha) signaling pathway (AID 651778). Note: % of control where 0% means no effect. Conditions: PathHunter PPARalpha complementation, chemiluminescence, 6 h; stronger effect = higher value. The procedure, abridged:
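Cells plated at 2,000/well and held overnight at 37 C, 5% CO2, then compound added by pin tool for 6 hr; after PathHunter detection reagent and 60 min at room temperature, chemiluminescence from enzyme complementation was read.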

The nature of assay [20]: qHTS assay for small molecule agonists of the antioxidant response element (ARE) signaling pathway measured by Nrf2-dependant transcriptional activity (AID 720636; active = well fitted curve in the direction sought with a large enough effect in the repeat runs; an effect the other way counts as inactive or inconclusive;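 note: HepG2 cells with an ARE-driven luciferase reporter; % of control where 0% means no effect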). The note with it: ARE-luc HepG2, Nrf2 luciferase reporter, 16 h; series mostly up to 92.4 µM. In short, it runs like this:
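ONE-Glo luminescence, read 30 min after reagent addition at room temperature, reflected ARE reporter activity in HepG2 cells that had been incubated with compound for 16 hr at 37 C in 1% dialyzed FBS.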

Consider 6 compounds from PubChem BioAssay (NCATS).

SMILES strings stand for the structures. “And” between values parts separate entries of the source, which are not always exact repeats. Identical values can stand only once. Inconclusive results are not listed. The source made the active and inactive calls. Unless noted, calls come from the whole dose curve; as a rule, active = well fitted curve in the direction sought with a large enough effect; inconclusive = small, poorly fitted or top-dose-only effect, or another doubt; inactive = no such curve, though single readings can be large; an effect the other way counts as inactive or inconclusive. Bounds are passed on as bounds.

Tumor necrosis factor (Homo sapiens), sequence (P01375 whole entry, looked up): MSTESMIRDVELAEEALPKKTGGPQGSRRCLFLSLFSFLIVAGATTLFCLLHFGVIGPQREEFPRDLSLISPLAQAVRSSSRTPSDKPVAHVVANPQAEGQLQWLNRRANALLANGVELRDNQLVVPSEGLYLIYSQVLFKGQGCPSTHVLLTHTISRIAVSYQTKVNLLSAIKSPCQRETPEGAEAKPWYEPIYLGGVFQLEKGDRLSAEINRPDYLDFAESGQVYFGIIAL
Peroxisome proliferator-activated receptor alpha (Homo sapiens), sequence (Q07869 whole entry, looked up): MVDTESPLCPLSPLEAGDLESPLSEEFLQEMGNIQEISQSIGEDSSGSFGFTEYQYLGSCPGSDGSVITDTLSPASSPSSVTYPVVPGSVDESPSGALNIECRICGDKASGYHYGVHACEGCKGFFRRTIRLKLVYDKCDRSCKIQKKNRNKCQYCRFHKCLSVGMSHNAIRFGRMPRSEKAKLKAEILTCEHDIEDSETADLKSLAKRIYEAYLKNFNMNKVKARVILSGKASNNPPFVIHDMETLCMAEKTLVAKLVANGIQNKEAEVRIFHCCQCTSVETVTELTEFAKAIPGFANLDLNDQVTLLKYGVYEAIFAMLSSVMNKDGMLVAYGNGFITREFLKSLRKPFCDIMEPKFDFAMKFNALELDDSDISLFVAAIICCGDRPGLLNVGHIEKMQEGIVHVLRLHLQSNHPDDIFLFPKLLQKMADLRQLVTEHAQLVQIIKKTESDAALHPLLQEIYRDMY

Regarding `OCC1CO1` (stereo not given), the Potency in assay [1] and in [2] was > 92 µM (inactive) in each case. In addition, the activity change, negative = cytotoxicity in assay [3] was -10.8% (inactive). For the same compound, the Potency result in assay [4], in assay [8], in [9], in assay [10], in [11] and in assay [12] was “inactive” each time. For the same compound, the Potency result in assay [13], in assay [14], in assay [15] and in assay [17] was “inactive” throughout. In addition, the call in [5], in [6], in [7], in [18] and in assay [20] was inactive. In addition, the max response was -4.32% in assay [16]; -0.572% (inactive) and -0.317% (inactive) in assay [19].
Regarding `C=C(Cl)Cl`, the Potency in [1] and in assay [2] was > 92 µM (inactive) throughout. Also, the activity change, negative = cytotoxicity in [3] was 3.46% (inactive). Further, the Potency result in [4], in assay [8], in assay [9], in assay [10], in assay [11] and in assay [12] was “inactive” in each case. The Potency entry in assay [13], in [14], in assay [15] and in [17] was “inactive” in each case. Also, the compound was called inactive in [5], in assay [6], in assay [7], in [18] and in [20]. The results for the max response in assay [16] and in assay [19] were -17.1% and -2.47% (inactive), respectively.
As to `O=C(Cl)/C=C/C(=O)Cl`, the Potency in assay [1] and in assay [2] was > 92 µM (inactive) throughout. The activity change, negative = cytotoxicity in assay [3] was 3.07% (inactive). The Potency result in assay [4], in assay [8], in [9], in [10], in assay [11] and in [12] was “inactive” in each case. In addition, the Potency entry in assay [13], in assay [14], in assay [15] and in assay [17] was “inactive” in each case. In addition, the result in [5], in assay [6], in [7], in assay [18] and in assay [20] was inactive. The max response in assay [16] was -9%; in assay [19], -3.04% (inactive).
As to `Nc1ccccc1Cl`, the Potency in assay [1] and in assay [2] was > 92 µM (inactive) each time. Besides, the activity change, negative = cytotoxicity in assay [3] is 0.502% (inactive). Moreover, the Potency result in assay [4], in [8], in assay [9], in assay [10], in [11] and in assay [12] was “inactive” each time. Further, the Potency result in [13], in [14], in [15] and in assay [17] was “inactive” in each case. Besides, the call in assay [5], in assay [6], in assay [7], in [18] and in assay [20] was inactive. In addition, the max response in assay [16] is -4.32%; in [19], -2.66% (inactive).
In the case of `CC(C)(C)OOC(C)(C)C`, the Potency in assay [1] and in assay [2] was > 92 µM (inactive) each time. Besides, in assay [3], the activity change, negative = cytotoxicity is -8.54% (inactive). For the same compound, the Potency result in assay [4], in [8], in [9], in assay [10], in assay [11] and in [12] was “inactive” throughout. In addition, the Potency result in assay [13], in assay [14], in assay [15] and in [17] was “inactive” throughout. Further, the call in assay [5], in assay [6], in assay [7], in [18] and in assay [20] was inactive. For the same compound, the results for the max response in [16] and in assay [19] were -0.936% and 0.694% (inactive), respectively.
Consider `CCC[CH2][Sn]([Cl])([Cl])[Cl]`, for which the Potency in [1] and in [2] was > 92 µM (inactive) each time. In [3], the activity change, negative = cytotoxicity is 12.4% (inactive). In addition, the Potency result in assay [4], in [8], in assay [9], in [10], in [11] and in assay [12] was “inactive” each time. Also, the Potency result in assay [13], in assay [14], in assay [15] and in [17] was “inactive” throughout. Also, the result in assay [5], in [6], in [7], in [18] and in assay [20] was inactive. Besides, the max response in assay [16] is -13.2% and -14.8%; in assay [19], 0.179% (inactive) and -1.51% (inactive).
